Test results published in PubChem BioAssay (NCATS).
Inconclusive results are not listed. A call without a number means that no potency is given here. Activity calls are given as the source filed them. Calls come from the whole dose curve; as a rule, active = well fitted curve in the direction sought with a large enough effect; inconclusive = small, poorly fitted or top-dose-only effect, or another doubt; inactive = no such curve, though single readings can be large; an effect the other way counts as inactive or inconclusive.

Biological target: Calcium and integrin-binding protein 1 (Homo sapiens) (UniProt Q99828)
Sequence (Q99828 whole entry, looked up): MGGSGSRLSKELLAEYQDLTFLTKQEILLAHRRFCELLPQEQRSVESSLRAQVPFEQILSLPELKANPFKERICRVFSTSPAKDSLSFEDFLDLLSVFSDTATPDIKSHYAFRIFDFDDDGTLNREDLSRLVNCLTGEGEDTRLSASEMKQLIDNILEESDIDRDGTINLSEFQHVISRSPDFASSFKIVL
Assay: Primary qHTS for Identification of Calcium Integrin Binding Protein 1 (CIB1) Competitor (AID 1508620); note: potency is the fitted concentration of half-maximal effect
Conditions: CIB1-GST / FITC-alphaIIb peptide fluorescence polarization; series mostly up to 57.7 µM
In short: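 CIB1-GST (1 uM final) and compound incubated 15 min at room temperature before adding FITC-alphaIIb peptide tracer (100 nM final). Competition for binding read by fluorescence polarization (ex 480, em 540) after another 15 min at room temperature.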

SMILES | Potency
Fc1ccc(CNc2ncnc3ccc(F)cc23)cc1 | inactive
COc1nccc(-c2c(-c3ccc(F)cc3)ncn2C2CCNCC2)n1 | inactive
O=C(CO)N1CCC(c2[nH]nc(-c3ccc(Cl)cc3)c2-c2ccncn2)CC1 | inactive
CCC(=O)N1CCN(c2ccc(-n3c(=O)ccc4cnc5ccc(-c6cnc7ccccc7c6)cc5c43)cc2C(F)(F)F)CC1 | inactive
CCOC(=O)[C@@H](N)CCC(=O)N[C@@H](CSCc1ccccc1)C(=O)N[C@@H](C(=O)OCC)c1ccccc1 | inactive
CN1CCN(c2ncc(-c3cc(Cl)cc(Cl)c3Cl)c(N)n2)CC1 | inactive
CCCCCOC(=O)Nc1nc(=O)n([C@@H]2O[C@H](C)[C@@H](O)C2O)cc1F (stereo partly drawn) | inactive
O=C(c1ccc(C=Cc2n[nH]c3ccccc23)cc1)N1CCNCC1 | inactive
CNC(=O)c1cc(Oc2ccc(NC(=O)Nc3ccc(Cl)c(C(F)(F)F)c3)c(F)c2)ccn1 | inactive
Fc1ccc(C(c2ccc(F)cc2)N2CCN(CC=Cc3ccccc3)CC2)cc1 | 19.2 µM (active)
C[C@H](CCC(=O)O)[C@H]1CC[C@H]2[C@H]3[C@@H](CC[C@]12C)[C@@]1(C)CC[C@@H](O)C[C@H]1C[C@@H]3O | inactive
COc1cc2nccc(Oc3ccc(NC(=O)Nc4ccc(F)cc4F)c(F)c3)c2cc1OC | inactive
CC1(C)OC2CC3C4CC(F)C5=CC(=O)C=CC5(C)C4C(O)CC3(C)[C@]2(C(=O)CO)O1 (stereo partly drawn) | inactive
CC(C)[C@H](O)C(=O)N[C@@H](C)C(=O)N[C@@H]1C(=O)N(C)CCc2ccccc21 | inactive
Cc1cnc(Nc2cccc(CN3CCOCC3)c2)nc1Nc1cccc(S(=O)(=O)NC(C)(C)C)c1 | inactive
CN1c2ccccc2C(=O)N2CCc3c([nH]c4ccccc34)C21 (stereo not drawn) | inactive
CN1C(=O)C[C@H](C(=O)N[C@@H](Cc2cnc[nH]2)C(=O)N2CCC[C@@H]2C(N)=O)NC1=O | inactive
COc1ccc(CCC(=O)Nc2nc3ccc(Cl)cc3s2)cc1OC | inactive
O=C(Nc1cccc(Cl)c1)Nc1ncc(CCNc2ncnc3ccsc23)s1 | inactive
CCOC(=O)[C@H]1O[C@H]1C(=O)N[C@@H](CC(C)C)C(=O)NCCC(C)C | inactive
CCOc1ccccc1N=Nc1c(C)[nH]n(-c2nc(-c3ccccc3)cs2)c1=O | inactive
O=C1C(c2c(O)[nH]c3ccccc23)=Nc2ccccc21 | inactive

Test system: not listed separately
Assay: Primary qHTS for small molecule stabilizers of the endoplasmic reticulum resident proteome: Secreted ER Calcium Modulated Protein (SERCaMP) assay (AID 1508630)
Conditions: SH-SY5Y GLuc-SERCaMP (Gaussia luciferase released on ER calcium loss) secretion, thapsigargin, luminescence; series mostly up to 38.4 µM
In short: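 The SH-SY5Y reporter protocol was run at 3 concentrations up to 38.3 uM (primary) or 11 concentrations (follow-up): 16 h compound, 100 nM thapsigargin for 4 h, then extracellular luciferase luminescence.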

SMILES | Potency
Cc1cc(CS(=O)(=O)c2ccccc2)cc(OCc2ccc(CN3CCC[C@H]3CO)cc2)c1 | inactive
O=C(NC[C@H](O)CO)c1ccncc1Nc1ccc(I)cc1F | inactive
COC(=O)Nc1ccc(-c2nc(N3CCOCC3)c3cnn(C4CCN(C(=O)OC)CC4)c3n2)cc1 | inactive
CCNC(=O)[C@H]1O[C@@H](n2cnc3c(N)nc(NCCc4ccc(CCC(=O)O)cc4)nc32)[C@H](O)[C@H]1O | inactive
Clc1ccc(C2(c3ccc(-c4cn[nH]c4)cc3)CCNCC2)cc1 | inactive
FC(F)(F)c1ccc(C=Cc2nc(COc3ccc(CCCCn4ccnn4)cc3)co2)cc1 | inactive
C[C@]12CC[C@@H]3c4ccc(O)cc4CC[C@H]3[C@H]1[C@@H](O)[C@@H](O)[C@H]2O | inactive
CCN1CCC(n2cc(CNc3cc(Cl)c4ncc(C#N)c(Nc5ccc(F)c(Cl)c5)c4c3)nn2)CC1 | inactive
O=C1NC(=O)C(=Cc2ccc(-c3ccc(F)cc3O)o2)S1 | inactive
CCC(=O)OCC(=O)[C@@]1(OC(=O)CC)[C@@H](C)C[C@@H]2[C@H]3CCC4=CC(=O)C=C[C@]4(C)[C@@]3(F)[C@@H](O)C[C@@]21C | inactive
CN(C)CCOc1ccc(C(=C(CCCl)c2ccccc2)c2ccccc2)cc1 | inactive
CC(C)C[C@@H](N)[C@H](O)C(=O)N[C@H](C(=O)N[C@H](C(=O)N[C@@H](CC(=O)O)C(=O)O)C(C)C)C(C)C | inactive
O=C(CC12CC3CC(CC(C3)C1)C2)Nc1cccc2nc(NCCNCCO)ccc12 | inactive
Nc1ccc(-c2ccc3ncc4ccc(=O)n(-c5cccc(C(F)(F)F)c5)c4c3c2)cn1 | inactive
Fc1ccc(CNc2ncnc3ccc(F)cc23)cc1 | inactive
COc1nccc(-c2c(-c3ccc(F)cc3)ncn2C2CCNCC2)n1 | inactive
O=C(CO)N1CCC(c2[nH]nc(-c3ccc(Cl)cc3)c2-c2ccncn2)CC1 | inactive
CCC(=O)N1CCN(c2ccc(-n3c(=O)ccc4cnc5ccc(-c6cnc7ccccc7c6)cc5c43)cc2C(F)(F)F)CC1 | inactive

SMILES | Potency
CCOC(=O)[C@@H](N)CCC(=O)N[C@@H](CSCc1ccccc1)C(=O)N[C@@H](C(=O)OCC)c1ccccc1 | inactive
CN1CCN(c2ncc(-c3cc(Cl)cc(Cl)c3Cl)c(N)n2)CC1 | inactive
CCCCCOC(=O)Nc1nc(=O)n([C@@H]2O[C@H](C)[C@@H](O)C2O)cc1F (stereo partly drawn) | inactive
O=C(c1ccc(C=Cc2n[nH]c3ccccc23)cc1)N1CCNCC1 | inactive
CNC(=O)c1cc(Oc2ccc(NC(=O)Nc3ccc(Cl)c(C(F)(F)F)c3)c(F)c2)ccn1 | inactive
Fc1ccc(C(c2ccc(F)cc2)N2CCN(CC=Cc3ccccc3)CC2)cc1 | inactive
C[C@H](CCC(=O)O)[C@H]1CC[C@H]2[C@H]3[C@@H](CC[C@]12C)[C@@]1(C)CC[C@@H](O)C[C@H]1C[C@@H]3O | inactive
COc1cc2nccc(Oc3ccc(NC(=O)Nc4ccc(F)cc4F)c(F)c3)c2cc1OC | inactive
CC1(C)OC2CC3C4CC(F)C5=CC(=O)C=CC5(C)C4C(O)CC3(C)[C@]2(C(=O)CO)O1 (stereo partly drawn) | inactive
CC(C)[C@H](O)C(=O)N[C@@H](C)C(=O)N[C@@H]1C(=O)N(C)CCc2ccccc21 | inactive
Cc1cnc(Nc2cccc(CN3CCOCC3)c2)nc1Nc1cccc(S(=O)(=O)NC(C)(C)C)c1 | inactive
CN1c2ccccc2C(=O)N2CCc3c([nH]c4ccccc34)C21 (stereo not drawn) | inactive
CN1C(=O)C[C@H](C(=O)N[C@@H](Cc2cnc[nH]2)C(=O)N2CCC[C@@H]2C(N)=O)NC1=O | inactive
COc1ccc(CCC(=O)Nc2nc3ccc(Cl)cc3s2)cc1OC | inactive
O=C(Nc1cccc(Cl)c1)Nc1ncc(CCNc2ncnc3ccsc23)s1 | inactive
CCOC(=O)[C@H]1O[C@H]1C(=O)N[C@@H](CC(C)C)C(=O)NCCC(C)C | inactive
CCOc1ccccc1N=Nc1c(C)[nH]n(-c2nc(-c3ccccc3)cs2)c1=O | inactive
O=C1C(c2c(O)[nH]c3ccccc23)=Nc2ccccc21 | inactive
